The source made the active and inactive calls.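 How the source made its calls: active means inhibition above the hit cutoff set in the earlier primary screen (cut at about 27% in these data); inactive means the rest.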
target: Protein phosphatase methylesterase 1 (Homo sapiens) (UniProt Q9Y570); assay: PME-1 inhibitor activity retest, confirmation, biochemical, fluorescence polarization, FP-Rh probe, triplicate (AID 2171); conditions: recombinant PME-1, FP-Rh probe fluorescence polarization; at 5.9 µM; stronger effect = higher value;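 further: 0% = enzyme with DMSO and 100% = wells lacking PME-1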
Sequence (Q9Y570 whole entry, looked up): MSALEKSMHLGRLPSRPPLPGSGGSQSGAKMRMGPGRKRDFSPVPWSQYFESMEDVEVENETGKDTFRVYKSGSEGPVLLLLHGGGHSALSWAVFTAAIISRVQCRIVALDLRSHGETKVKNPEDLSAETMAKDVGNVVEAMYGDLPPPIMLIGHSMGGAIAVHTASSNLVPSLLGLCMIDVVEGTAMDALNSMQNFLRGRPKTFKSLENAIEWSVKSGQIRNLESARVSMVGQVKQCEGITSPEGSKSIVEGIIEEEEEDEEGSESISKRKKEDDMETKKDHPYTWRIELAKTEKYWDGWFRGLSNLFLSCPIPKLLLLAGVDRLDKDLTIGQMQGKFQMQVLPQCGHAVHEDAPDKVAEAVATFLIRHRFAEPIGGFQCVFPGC

Row | Compound | inhibition
1 | CCOC(=O)/C(=N\Nc1ccc(Cl)cc1)c1csc(Nc2ccccc2)n1 | 14.4% (inactive)
2 | CCCCC(=Nc1ccc(N)cc1)C1=C(O)C(C(=O)OC)C(C)(C)CC1=O (stereo not given) | 13.4% (inactive)
3 | O=c1cc(-c2ccccc2Cl)oc2c(NS(=O)(=O)c3cc(Cl)cc(Cl)c3O)ccc(O)c12 | 47.1% (active)
4 | CCN(CC)S(=O)(=O)c1ccc(C)c(NC(=O)COC(=O)c2ccc(C)c(S(=O)(=O)N3CCOCC3)c2)c1 | 49.7% (active)
5 | O=C(N/N=C/c1sc(N2CCOCC2)nc1-c1ccccc1)c1ccccc1O | 51.2% (active)
6 | Cc1c(C(=O)N/N=C/c2ccc(O)c(Br)c2)sc(N)c1C#N | 49.7% (active)
7 | COc1cccc(CNC(=O)CCCc2cn(C)c3ccccc23)c1 | 6.78% (inactive)
8 | COc1cc(/C=N/NC(=O)c2cc3c(ccc4ccccc43)o2)cc(OC)c1O | 29% (active)
9 | O=[N+]([O-])c1ccc(N/N=C/c2ccccc2O)cc1 | 10.8% (inactive)
10 | O=C(O)c1cccc(-c2ccc(/C=N/Nc3ccc([N+](=O)[O-])cc3)o2)c1 | 31.7% (active)
11 | COc1ccc(/C=N/Nc2cc(C)nc(-n3nc(C)cc3C)n2)c(OC)c1 | 41.6% (active)
12 | Cc1cccc(NC(=S)N/N=C/c2c[nH]c3ccccc23)c1 | 33.3% (active)
13 | N#CCSc1nc2c(cc1C#N)CCCCCC2 | 22.3% (inactive)
14 | C=CCOc1c(OC)cc(/C=N/Nc2cccc(C(=O)O)c2)c(Br)c1Br | 44.5% (active)
15 | O=C(O)c1ccccc1N/N=C/c1cc(Br)cc(Br)c1O | 43.7% (active)
16 | COc1ccc2ccccc2c1C(O)c1nccn1C (stereo not given) | 23.1% (inactive)
17 | Cc1ccc(S(=O)(=O)N2CCN(C(=O)Cn3c(=O)cnc4ccccc43)CC2)cc1 | 25.8% (inactive)
18 | Cc1ccc(C(=O)O)cc1N1C(=O)c2cccc3c([N+](=O)[O-])ccc(c23)C1=O | 38.7% (active)
19 | CCn1c2ccccc2c2cc(NC(=O)c3ccccc3[N+](=O)[O-])ccc21 | 20.3% (inactive)
20 | COc1ccc(S(=O)(=O)N2CCCCCC2)cc1NC(=O)Cc1cc(OC)c(OC)c(OC)c1 | 64% (active)

Row | Compound | inhibition
21 | O=C(N/N=C/c1c[nH]c2ccccc12)c1sc2ccccc2c1Cl | 21.7% (inactive)
22 | CC(=O)Cc1cc(O)c2ccccc2c1OC(=O)c1ccc(Br)cc1 | 24.8% (inactive)
23 | Cc1ccccc1NC1=C/C(=N\S(=O)(=O)c2cccs2)c2ccccc2C1=O | 38.4% (active)
24 | CC#CCN1c2ccccc2[C@]23C[C@@H](C(=O)OC)N(C(=O)c4cc(C)oc4C)C2=NC(C(=O)OC)=C(C(=O)OC)[C@H]13 | 29.6% (active)
25 | COc1ccc(NC(=O)c2c[nH]n3c(=O)cc(C4CCN(C(=O)OC(C)(C)C)CC4)nc23)cc1Cl | 25.1% (inactive)
26 | Oc1ccccc1-c1nc2c3ccccc3c3ccccc3c2[nH]1 | 21.4% (inactive)
27 | c1cc2c3c(cccc3c1)NC1(CCC3(CC1)Nc1cccc4cccc(c14)N3)N2 | 0.95% (inactive)
28 | Cc1csc(NC(=O)c2sc3nc(-c4cccs4)ccc3c2N)n1 | 42.6% (active)
29 | COc1ccc(/C=N/Nc2cc(C)nc3ccc(Br)cc23)cc1 | 12.9% (inactive)
30 | COc1cc(/C=N/NC(=O)c2ccc3c(c2)OCCO3)c(Br)c(Br)c1O | 43% (active)
31 | COc1cc2c(cc1NC(=O)c1cccnc1)oc1ccccc12 | 25.8% (inactive)
32 | CC1=NN(c2ccc(C)c(C)c2)C(=O)C1C(c1cccc(O)c1)C1C(=O)N(c2ccc(C)c(C)c2)N=C1C (stereo not given) | 15.3% (inactive)
33 | Cc1nn(-c2ccc(Br)cc2)c(=O)c2ccccc12 | 4.4% (inactive)
34 | O=C(O)c1ccc(N=Nc2c(O)[nH]c3cc(Cl)ccc23)cc1 | 116% (active)
35 | CC(C)c1ccc2[nH]c(O)c(N=NC(=O)c3ccc(CSc4nncn4C)cc3)c2c1 | 104% (active)
36 | O=C1[C@@H]2Cc3c([nH]c4ccccc34)C(c3ccccc3)N2C(=O)CN1C1CC1 (stereo not given in full) | 5.42% (inactive)
37 | CCCCN(C)CCCNC(=O)c1cn(CC)c2ccc(S(=O)(=O)N3CCc4ccccc4C3)cc2c1=O | 53.6% (active)
38 | COc1ccc(N=Nc2nc(-c3ccccc3)c(-c3ccccc3)[nH]2)cc1 | 10.8% (inactive)
39 | Cc1cc(Br)ccc1N=C1NC(=O)CS1 | -3.07% (inactive)
40 | COc1cccc(-c2nc(NC3CCCC3)c3ccccc3n2)c1O | 13.3% (inactive)

From PubChem BioAssay
